Source: PubChem
HSF1 activator = HSF-1 activators, primary screen, NIH3T3-HGL cells, MG132 stress, luminescence, single point | NIH3T3-HGL HSF-1 luciferase reporter, 8 h; 100% = twice DMSO control signal | 300,000 tested, 1.7% active | activation, % at 9 µM | AID 504408, 2011;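 active = mean replicate activation of at least 50% with a set share of replicates each reaching 50%; inconclusive = only one of those two conditions met; inactive = mean below 50% and too few replicates reaching it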
HSP90 refold inh = HSP90 inhibitors, primary screen, cell lysate, luminescence; Heat shock protein HSP 90 (rabbit reticulocyte lysate; luciferase refolding); Rabbit reticulocyte lysate, luciferase refolding luminescence, 3 h; inhibition, % at 5.6 µM; 290,000 tested, 0.91% active;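 active = inhibition above the screen-wide mean plus 3 SD, computed separately per campaign, cut at about 16% in these data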;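 note: inhibitors lower the luminescence because luciferase stays unfolded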
dFosB act-1 = activators of delta FosB homodimer, primary screen, biochemical, fluorescence polarization, TAMRA-CDK5 oligo, single point. Protein FosB (Mus musculus), P13346. purified delta FosB; percent of positive-control signal above neutral wells. activation, % at 25 µM. 340,000 tested, 0.99% active. AID 493131, 2011;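 active = mean activation above about 17%, with every replicate also reaching it, limit read from the data, passing the limit was not always enough; inconclusive = only one of the two conditions met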
Target sequence (P13346 whole entry, looked up): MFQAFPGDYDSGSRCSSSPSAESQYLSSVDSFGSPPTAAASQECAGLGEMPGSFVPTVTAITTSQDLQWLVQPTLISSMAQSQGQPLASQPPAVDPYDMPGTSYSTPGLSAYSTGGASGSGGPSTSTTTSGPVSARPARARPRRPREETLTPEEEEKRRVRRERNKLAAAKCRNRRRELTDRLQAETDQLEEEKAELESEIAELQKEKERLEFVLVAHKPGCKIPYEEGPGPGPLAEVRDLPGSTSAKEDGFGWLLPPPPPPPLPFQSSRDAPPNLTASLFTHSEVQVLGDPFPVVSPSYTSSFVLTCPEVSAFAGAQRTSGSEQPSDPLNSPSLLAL
MPTP block = mitochondrial permeability transition pore inhibitors, primary screen, biochemical, isolated mouse mitochondria, absorbance | Ca2+ swelling absorbance, 30 min | inhibition, % at 10 µM | 360,000 tested, 1.4% active | AID 602449, 2012;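 active = inhibition of 50% or more, scaled per plate between neutral and stimulator controls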
Platelet DG rel = inhibitors of platelet dense granule secretion, primary screen, cell-based, MLPCN, human platelets; human platelet-rich plasma, SFLLRN dense granule ATP release, luminescence; inhibition, %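 (compounds screened at 7.5 µM in platelet-rich plasma)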; 300,000 tested, 0.22% active; AID 1663, 2009;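 active = mean replicate score, as percent of positive control, at or above 50; inconclusive = mean below 50 but at least one replicate at or above 50; inactive = mean and every replicate below 50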
HSF1 inhib = HSF1 inhibitors in luciferase reporter cells, primary screen, cell-based, NIH3T3, luminescence | NIH3T3-HGL HSE-luciferase, MG132-induced, luminescence 8 h; hits give low values | activity change, negative = inhibition, % at 7.5 µM (by protocol) | 300,000 tested, 0.77% active | AID 2098, 2009;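 active = more than half of replicate wells show activity change below -50%, luminescence cut by over half; inconclusive = some wells, but at most half, below -50%; inactive = no replicate well below -50%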;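 note: luciferase reports HSF-1 transcriptional activity via heat shock element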
dFosB act-2 = activators of mouse delta FosB DNA binding, confirmation, biochemical, fluorescence polarization, TAMRA-CDK5 oligo, cherry-picked samples | purified delta FosB; normalised: neutral wells 0, positive control 100 | AID 588690, 2011 | activation, % at 24.9 µM | 2,400 tested, under 10 active | shares compounds with dFosB act-1;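 active = highest replicate activation at or above 34% and every replicate reaching that threshold; inconclusive = meets only one of the two criteria; inactive = meets neither criterion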;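 note: higher polarization means more probe DNA bound by delta FosB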
Large screens that a line does not name were inactive (follow-up assays come after a bar, where shown); ! = not active in a repeat. A selection: hits, their analogues and other compounds. The true share with any hit is near 4.9%.

Cc1ccc(-n2c(=O)c3sccc3n(CC(=O)NCc3ccco3)c2=O)cc1	none
O=C(C[C@@H]1C/C=C\C[C@@H](Cc2ccc(F)cc2)C(=O)OC[C@@H](Cc2ccccc2)NC1=O)N[C@H](CO)Cc1ccccc1	dFosB act-1 32 (no result: HSF1 activator, HSP90 refold inh, Platelet DG rel, HSF1 inhib) | dFosB act-2 inactive
CCOC(=O)Nc1ccc2c(c1)N(C(=O)CN)c1ccccc1CC2	dFosB act-1 29.6 | dFosB act-2 inactive
O=C(Cc1cccc2ccccc12)NNC(=O)Nc1cccc(Cl)c1	dFosB act-1 31 | dFosB act-2 inactive
O=C(Nc1ccc2c(c1)C(=O)NC2=O)c1cccc(Cl)c1	dFosB act-1 25 | dFosB act-2 inactive
CCOC(=O)C1=NN(C(=O)c2cccc(Br)c2)C(O)(C(C)(C)C)C1 (configuration not stated)	none (no result: dFosB act-1, MPTP block)
CS(=O)(=O)c1ccc2nc(NC(=O)c3cc(-c4ccccc4)nn3-c3ccccc3)sc2c1	dFosB act-1 29 | dFosB act-2 inactive
CN1/C(=C\C(=O)c2ccco2)C(C)(C)c2ccccc21	dFosB act-1 24 | dFosB act-2 inactive
Cc1noc(C)c1C(=O)N(C)C[C@@H]1OCc2ccccc2-c2c(n(C)c3ccccc23)C(=O)N([C@H](C)CO)C[C@H]1C	none (no result: HSF1 activator, HSP90 refold inh, dFosB act-1, Platelet DG rel, HSF1 inhib)
Oc1c(Br)cc(Br)cc1C=Nc1ccc2c(c1)OCO2	none (no result: HSF1 activator, HSF1 inhib)
Cc1ccc(C(=O)Nc2c(N)nc(SCC(=O)Nc3cc(C)on3)[nH]c2=O)cc1	dFosB act-1 26 | dFosB act-2 inactive
OCCC1CN(C2CCC2)CCN1Cc1ccc(F)c(F)c1 (configuration not stated)	none
COc1cccc(/C=C/C(=O)OCC(=O)NCCc2ccccc2)c1	none
CCN(CC)CCN(C(=O)c1ccc2c(c1)CCCC2)c1nc2ccc(OC)cc2s1	dFosB act-1 23 | dFosB act-2 inactive
Clc1cc(Cl)cc(Nc2ncnc(-n3cccc3)n2)c1	dFosB act-1 30 | dFosB act-2 inactive
O=C(NC(Cc1ccccc1)C(=O)O)/C(=C/c1ccc([N+](=O)[O-])cc1)NC(=O)c1ccco1 (configuration not stated)	none
O=C(Nc1ccccc1)c1ccc(Br)o1	none
Cc1ccc(NC(=O)Cn2nnc(C(=O)NCc3ccc(Cl)cc3)c2N)cc1F	dFosB act-1 77 | dFosB act-2 inactive
COc1ccc(S(=O)(=O)N2CCCCC2)cc1NC(=O)c1ccc(OC)c(OC)c1	none (no result: HSF1 activator, HSP90 refold inh, Platelet DG rel, HSF1 inhib)
O=C(Nc1nc(-c2ccc(Cl)s2)cs1)c1cccs1	none
CCCC(C(=O)NC1CCCC1)N(C(=O)c1snc(C(N)=O)c1N)c1ccc(F)cc1 (configuration not stated)	dFosB act-1 24.1 | dFosB act-2 inactive
Cc1ccccc1C(=O)NC(=S)Nc1sc2c(c1C#N)CCC(C)C2 (configuration not stated)	none
CC=Cc1cc(OC)c2c(c1)C(C)C(c1ccc(O)c(OC)c1)O2 (configuration not stated)	none (no result: HSF1 activator, HSP90 refold inh, Platelet DG rel, HSF1 inhib)
Cc1ccc(C(Sc2ccccc2)C(Cn2cncn2)C(=O)c2ccccc2)cc1 (configuration not stated)	dFosB act-1 23.6 | dFosB act-2 inactive
C=CCOc1ccc(CN(C)CC(O)COc2cccc3ccccc23)cc1 (configuration not stated)	dFosB act-1 19 | dFosB act-2 inactive
CN1CCC(NC(=O)Nc2cccc(C(F)(F)F)c2)CC1	Platelet DG rel inconclusive (no result: HSF1 activator, HSF1 inhib)
CCC(C(=O)NC1CCCC1)N(C(=O)c1snc(C(N)=O)c1N)c1ccc(OC)c(OC)c1 (configuration not stated)	none
O=C1C(c2ccccc2)SC(=Nc2ccccc2)N1S(=O)(=O)c1ccccc1 (configuration not stated)	dFosB act-1 21 | dFosB act-2 inactive
COc1cc2c3nnc(-c4ccc(F)cc4)c-3cn(Cc3ccc(F)cc3)c2cc1OC	dFosB act-1 37 | dFosB act-2 inactive
C=C(C)CSc1nc2c(c(=O)[nH]c(=O)n2C)n1Cc1ccccc1	none (no result: HSP90 refold inh)
Cc1c(-c2cc(Br)ccc2O)nc2cc3c(cc2c1C)OCO3	dFosB act-1 24.4 | dFosB act-2 inactive
Cc1ccc(NC(=O)COc2ncnc3cc([N+](=O)[O-])ccc23)cc1S(=O)(=O)N1CCOCC1	none
CCC(=O)/C=C1/Sc2ccccc2N1CC	none
COC(=O)Cc1ccc(NC(C)=O)cc1	none (no result: HSF1 activator, HSP90 refold inh, Platelet DG rel, HSF1 inhib)
O=C(O)c1ccccc1OC(C(=O)Nc1cc(Cl)cc(Cl)c1)c1ccccc1 (configuration not stated)	HSF1 activator 58, dFosB act-1 36 | dFosB act-2 inactive
CCN(CC)CCN(C(=O)c1ccc2c(c1)CCCC2)c1nc2ccc(F)cc2s1	none
COc1ccccc1NS(=O)(=O)c1cccc(C(=O)N/N=C/c2ccc(NC(C)=O)cc2)c1	dFosB act-1 29 | dFosB act-2 inactive
Cc1c(C)c2ccc(OCC(=O)NCCCN3CCCC3=O)cc2oc1=O	none
CCCc1nc2c(nnn2Cc2ccccc2Cl)c(=O)[nH]1	none
COC(=O)c1cccc(NC(=O)NC(=O)c2ccc(Cl)cc2)c1	dFosB act-1 41 | dFosB act-2 inactive
CC(=O)Nc1ccc(NC(=O)COc2ccc(-c3ccc(C#N)cc3)cc2)cc1	dFosB act-1 33.6 (no result: HSP90 refold inh) | dFosB act-2 inactive
CCCN(CCC)CC(O)Cn1cc(/C=C/C(=O)c2ccccc2)c2ccccc21 (configuration not stated)	none
Cn1c(N)c(C(=O)COC(=O)c2cc(S(=O)(=O)NCc3ccccc3)ccc2O)c(=O)n(C)c1=O	none (no result: HSF1 activator, HSP90 refold inh, Platelet DG rel, HSF1 inhib)
CCN(CC(=O)Nc1c(F)cccc1F)C(=O)c1ccc(N2CCCC2=O)cc1	none (no result: HSP90 refold inh)
Cc1ccc(CN2C(=O)C(C)Oc3ccc(C)cc32)cc1 (configuration not stated)	none (no result: HSF1 activator, HSP90 refold inh, dFosB act-1, Platelet DG rel, HSF1 inhib)
CCN(CCCNC(=O)Cn1ncc2c([nH]c3ccccc32)c1=O)Cc1ccccc1	none
COc1ccc(NC(=S)NCc2ccc(S(N)(=O)=O)cc2)c(OC)c1	none
COC(=O)c1ccc(C2C(Oc3ccc(OC)cc3)C(=O)N2CCc2ccc(F)cc2)cc1 (configuration not stated)	dFosB act-1 23 | dFosB act-2 inactive
COc1ccc(N(C(=O)c2snc(C(N)=O)c2N)C(C(=O)NC2CCCCC2)c2ccc(F)cc2)c(OC)c1 (configuration not stated)	dFosB act-1 40.4 | dFosB act-2 inactive
Cn1ccc2ccc(C3=CC(=O)C[C@H](c4ccc(F)cc4)C3)cc21	none (no result: HSF1 activator, HSP90 refold inh, Platelet DG rel, HSF1 inhib)
Cc1nnc(SCC(=O)Nc2cccc([N+](=O)[O-])c2)n1CC1CCCO1 (configuration not stated)	none
C[C@@H]1CN([C@@H](C)CO)C(=O)c2cc(Br)cnc2O[C@H]1CN(C)C(=O)Nc1ccc(F)cc1	none (no result: HSF1 activator, HSP90 refold inh, dFosB act-1, Platelet DG rel, HSF1 inhib)
Cc1ccc(NC(=O)Cn2cnc3c(nnn3Cc3ccc(F)cc3)c2=O)cc1	dFosB act-1 23 | dFosB act-2 inactive
